Reference: ChEMBL document CHEMBL3988442, “University of Dundee, Small-Polar-MMV Screening Library” (2021)

Experiments:
[1] = molecular target: T1, Aspartate--tRNA(Asp/Asn) ligase (Mycobacterium tuberculosis (strain ATCC 25618 / H37Rv)) (UniProt P9WFW3); assay: Assay for Asp RNA synthetase-1 from Mycobacterium tuberculosis; format: functional; set-up: scale not given: direction of the effect not stated beside the values; details: 30 µM; also: in the data most compounds retested in dose-response had high values
T1 sequence (whole entry): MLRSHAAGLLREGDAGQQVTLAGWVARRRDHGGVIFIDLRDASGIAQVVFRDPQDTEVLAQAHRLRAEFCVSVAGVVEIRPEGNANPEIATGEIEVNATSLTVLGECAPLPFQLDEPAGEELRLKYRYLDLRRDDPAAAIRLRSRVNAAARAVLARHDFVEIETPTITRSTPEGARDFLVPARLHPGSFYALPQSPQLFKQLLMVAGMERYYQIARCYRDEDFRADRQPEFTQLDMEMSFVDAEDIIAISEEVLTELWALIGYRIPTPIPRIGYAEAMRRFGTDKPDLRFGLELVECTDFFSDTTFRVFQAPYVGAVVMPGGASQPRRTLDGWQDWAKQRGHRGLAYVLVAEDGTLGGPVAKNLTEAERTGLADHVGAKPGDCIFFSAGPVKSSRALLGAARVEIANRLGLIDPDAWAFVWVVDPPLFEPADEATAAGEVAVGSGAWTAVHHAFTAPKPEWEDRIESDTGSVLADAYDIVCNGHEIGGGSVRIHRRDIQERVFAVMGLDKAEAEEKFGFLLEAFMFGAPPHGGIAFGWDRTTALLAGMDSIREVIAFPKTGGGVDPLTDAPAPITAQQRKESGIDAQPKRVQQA

[2] = molecular target: Shiga toxin 2 (Escherichia coli O157:H7) (UniProt P09385+P09386); assay: E. coli 0.157:H7 Shiga Toxin SOP - stx2 screening assay; format: functional; set-up: scale not given: direction of the effect not stated beside the values; details: 30 µM

Row | Structure (SMILES) | Percent Effect [1] | Percent Effect [2]
1 | O=C(Cc1cccs1)N1CC[C@H]2[C@@H]1CCC(=O)N2c1cccnc1 | -1.62% | -9.24%
2 | COCc1nc(N(C)C)ncc1C(=O)NC(C)C | -0.697% | -16.3%
3 | CNc1cc(C2CCCN2C(=O)c2ccc3oc(=O)n(C)c3c2)ccn1 (stereo not drawn) | 4.04% | 7%
4 | Cn1cc(C(=O)N2CCCC(Cc3nccs3)C2)cn1 (stereo not drawn) | 2.4% | 14.9%
5 | CCc1nc(CN(C)C2CCN(CCS(C)(=O)=O)C2)no1 (stereo not drawn) | 3.04% | -32.8%
6 | O=S(=O)(Cc1ccccc1)N1CCCn2cnc(CN3CCCC3)c2C1 | 16% | -5.12%
7 | Cc1cccc(CN2CCc3ncnc(C)c3CC2)n1 | -0.616% | -16.2%
8 | CC(C)NC(=O)c1ccc2c(c1)nc1n2CCN(c2ccccc2)C1 | 0.0581% | -15.6%
9 | CCCN1CC(C(=O)Nc2ccccn2)CC1=O (stereo not drawn) | -1.33% | 1.5%
10 | Cc1cncc(C2CCCN(C(=O)c3ccc(C)[nH]c3=O)C2)n1 (stereo not drawn) | 0.25% | -13%
11 | Cc1nc(CNC(=O)NCC(O)c2ccc(F)c(F)c2)cs1 (stereo not drawn) | -2.91% | 4.89%
12 | CN(C)S(=O)(=O)N1CCC[C@]2(C[C@@H](Oc3ccccn3)CO2)C1 | 3.16% | -10.1%
13 | CCN1CCN(C(=O)CCc2c(C)noc2Cl)CC1 | 0.983% | 28.8%
14 | Cc1nn(C)c(C)c1C1CCCN1C(=O)c1cnc2n[nH]c(C)c2c1 (stereo not drawn) | -5.16% | -21.8%
15 | Cc1cc(S(=O)(=O)N2CCc3ccc(F)cc32)cc(C(=O)O)c1C | 2.1% | -5.86%
16 | CCOc1nnc(CN2CCC(N(C)Cc3noc(C)n3)C2)s1 (stereo not drawn) | 5.37% | 24.4%
17 | CCn1cc(CN(C)S(=O)(=O)c2ccc(NC(C)=O)cc2)cn1 | 2.64% | -65.2%
18 | CC(CNC(=O)Nc1ccc(N(C)C)nc1)Cn1cccn1 (stereo not drawn) | 5.91% | -40.9%
19 | CCCc1nc(CN2CCCC2Cn2cncn2)cs1 (stereo not drawn) | -4.65% | -7.55%
